From PubChem BioAssay (NCI) come the findings set out here.

Compounds without any hit were thinned out: in the full panel of roughly 83,000, 20% have a hit.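 Interpretation: 100, growth as untreated; towards 0, rising growth inhibition; 0, no net growth; 0 to -100, cell death. Compounds scoring below 10 were considered active.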 The source made the active and inactive calls.

This assay concerns NCI-H522 lung. The assay is described as follows: NCI-60 one-dose screen, 48 h (100 = growth as untreated, 0 = no growth, -100 = all killed). To be noted: 10 µM unless noted. As for the experimental part: Growth inhibition of the NCI-H522 human Non-Small Cell Lung tumor cell line is measured as a screen for anti-cancer activity. Cells are grown in 96 well plates and exposed to the test compound for 48 hours. Compounds are tested at a single concentration, which is 10^-5 M for most compounds. The reported endpoint is percent growth (GI% or GIPRCNT), where numbers from 0 - 100% represent growth inhibition, and numbers from -100% - 0 represent cell death. For example, a value of 40 represents 60% growth inhibition. A value of 0 means no net growth occurred over the course of the experiment. A value of -40 indicates 40% of cells at the beginning of the experiment died by the end of the experiment. A value of -100 means all cells are dead at the end of the experiment.
NCI-60 Human Tumor Cell Lines Screen was performed using the standard one-dose NCI protocol, which is described in more detail at https://dtp.cancer.gov/discovery_development/nci-60/default.htm.
Compounds with GIPRCNT values below 10 were considered active. Activity score was based on GIPRCNT using the following formula: […]
Score is 0 for GIPRCNT values of 100 or above, 50 for GIPRCNT values of 0, and 100 for GIPRCNT values of -100.
Regarding `O=C1/C(=C/c2ccc(Cl)cc2)CN(C(=O)C(Cl)Cl)C/C1=C\c1ccc(Cl)cc1`, the growth was -60.3% (active).

Turning to `COc1cc2c(cc1-c1c(C)noc1C)ncc1nc(CN3CCOCC3)n([C@H](C)COC(F)F)c12`, the growth is -0.0255% (active).

On to `O=C(NCCCCCCNC(=O)OCc1ccc2c(Cl)cc(Cl)c(O)c2n1)OCc1ccc2c(Cl)cc(Cl)c(O)c2n1`, for which the growth is -57.4% (active).

With `COC(=O)c1c(C)nc(C)c2c1C(=O)C=C(NCc1ccccc1)C2=O`, the growth is 78.8% (inactive).

`COc1ccc(C2C3=C(COC3=O)N(CCO)c3cc4c(cc32)OCO4)cc1OC` (stereo not given): the growth is 66.2% (inactive).

As for `Nc1ccc(Br)cc1C(F)(F)F`, the growth was 103% (inactive).

Turning to `Oc1c(CN2CCC(N3CCOCC3)CC2)cc(Cc2cc(CN3CCC(N4CCOCC4)CC3)c(O)c3ncccc23)c2cccnc12`, the growth is 15.4% (inactive).

For the molecule `O=C(/C=C/c1ccccc1)c1ccc(-n2cc(CN3CCN(c4cc5c(cc4F)c(=O)c(C(=O)O)cn5C4CC4)CC3)nn2)cc1`, the growth is 80.1% (inactive).

For `C=C1C(=O)O[C@H]2[C@H]1CC/C(COC(=O)NCc1ccc(Cn3c(=O)sn(-c4ccc(I)cc4)c3=O)cc1)=C\CC[C@@]1(C)O[C@@H]21`, the growth was 2.14% (active).

Regarding `Cc1ccc2c(c1)nc(C)n2-c1ncnc2c1CC(C)c1cc(O)ccc1N2C` (stereo not given), the growth is 23.6% (inactive).

Turning to `O=C1NC(=O)C(c2coc3cc(Br)ccc23)=C1c1c[nH]c2ccccc12`, the growth is 51.1% (inactive).

Turning to `OC1CSSC1Cn1cnc2c(Nc3ccc(OCc4cccc(F)c4)c(Cl)c3)ncnc21` (stereo not given), the growth was -31.6% (active).

For `Cn1cc(-c2csc(-c3cn(CCCN4CCOCC4)c4ccc(F)cc34)n2)c2cccnc21`, the growth was 49.5% (inactive).

Regarding `CCN(CC)CCN1C(=O)c2c(c3c4ccccc4[nH]c3c3ccc4ccccc4c23)C1=O`, the growth was 67.8% (inactive).

For `COc1ccc(C(c2cc(OC)c(OC)c(OC)c2)N2CCCCC2)cc1` (stereo not given), the growth was 19.9% (inactive).

`C[C@@H]1NC(=O)[C@H](Cc2ccccc2)N(Cc2cccnc2)C1=O`: the growth was 95.9% (inactive).

On to `O=c1cc(C(F)(F)F)c2cc(-c3cc4ccccc4c(=O)o3)c(O)cc2o1`, for which the growth was 31.3% (inactive).

In the case of `CN1C(=O)/C(=C/c2ccc(C(=O)Nc3ncc(Cc4cccc(C(F)(F)F)c4)s3)cc2)SC1=S`, the growth was 35.5% (inactive).

For the molecule `c1cc(OCCN2CCCC2)ccc1CNc1ccc2nc(CCC3CCCCC3)[nH]c2c1`, the growth is 63.2% (inactive).

Take `Cn1c(C#N)ccc1-c1ccc(F)c(NC(=O)c2ccc(F)cc2)c1`: the growth was 76.2% (inactive).

As to `CS(=O)(=O)Nc1cc(-c2ccc3ncnc(Nc4ccc(F)c(Cl)c4)c3c2)ccc1Cl`, the growth is 19% (inactive).

Consider `O=C(Cc1ccc(/C=C/C(=O)c2ncc[nH]2)cc1)Nc1cc(F)c(F)c(F)c1`, for which the growth is 49.1% (inactive).

Take `N=C(N)c1ccc(OCCSCCOc2ccc(C(=N)N)cc2)cc1`: the growth was 48.5% (inactive).

For the molecule `Cc1cc(Cl)nc(N2CCN(CCNc3ccnc4cc(Cl)ccc34)CC2)n1`, the growth was 51.8% (inactive).

As to `CNC(=O)NCC1OC(n2cnc3c(NC(=O)Nc4ccccc4)ncnc32)C2OC(=O)CC12` (stereo not given), the growth is 106% (inactive).

In the case of `N#Cc1c(-c2ccc(Br)cc2)nc2c(N=Nc3ccc(S(N)(=O)=O)cc3)c(N)nn2c1N`, the growth is 38.6% (inactive).

As to `CCCCCc1ccc(S(=O)(=O)Nc2ccc3nc(N)oc3c2)cc1`, the growth is 43.7% (inactive).

As for `O=C(Nc1cccnc1Nc1ccc(Cl)cc1)c1cn(Cc2cccc(Oc3ccccc3)c2)nn1`, the growth was 44.6% (inactive).

In the case of `O=C(/C=C/c1cn(-c2ccccc2)nc1-c1ccccc1)CCC(=O)NO`, the growth was 79.5% (inactive).

On to `NCCCNc1nc2ccccc2c2c(=O)c3cc(Cl)ccc3sc12`, for which the growth was -83.6% (active).

In the case of `COc1ccc(N=C2NN=C(c3c[nH]c4ccccc34)CS2)cc1OC`, the growth is -34.1% (active).

`O=[N+]([O-])c1ccccc1Sc1ccccc1[N+](=O)[O-]`: the growth was 87.8% (inactive).

As for `CS(=O)(=O)Nc1cc(-c2ccc3ncnc(Nc4ccc5c(cnn5Cc5ccccc5F)c4)c3c2)cnc1Cl`, the growth is 34.3% (inactive).

For `CC/C(=C(/c1ccc(O)cc1)c1ccc(OCCN2CCCCC2)cc1)c1ccc(OC)cc1`, the growth was 74.7% (inactive).

In the case of `C=CCN=c1sc(-c2ccc3ccccc3c2)cn1NC(=O)c1cc2ccc1CCc1ccc(cc1)CC2`, the growth was 76.4% (inactive).

Consider `COc1ccc(C/C(C)=C(\c2ccc(O)cc2)c2ccc(OCCN3CCCCC3)cc2)cc1`, for which the growth was 87.7% (inactive).

For the molecule `COc1ccc2c(c1)CC[C@@H]1[C@@H]2CC[C@]2(C)c3c(cc(C#N)c4c3sc3ccccc34)C[C@@H]12`, the growth was 96.5% (inactive).

Take `CN(C)CCCC1(c2ccc(F)cc2)OCc2cc(-c3csc4ccccc34)ccc21` (stereo not given): the growth is 7.99% (active).

As for `CSc1nc2ccc(C)cc2cc1/C=C1/C=C(c2ccccc2)NC1=O`, the growth is 67.6% (inactive).

Regarding `COc1cc(/C=C/C(=O)N2CCN(C(=O)c3cc(OC)c(OC)c(OC)c3)CC2)ccc1OCCCOc1cc2c(cc1OC)C(=O)N1CCC[C@H]1C=N2`, the growth was -54.5% (active).
